PfG6PD inh: PfG6PD (Plasmodium falciparum) enzyme inhibition; PfGluPho enzyme, NADPH resazurin-diaphorase fluorescence; inhibition, % at 20 µM; 350,000 tested, 0.78% active; AID 504690;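 active = inhibition reaching at least a set limit at 20 µM in the primary screen, cut at about 59% in these data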
NadD block: NadD (S. aureus) enzyme inhibition | purified NadD enzyme, colorimetric absorbance read-out | inhibition, % at 20 µM | 360,000 tested, 0.78% active; in the data active = inhibition above about 26%
APOBEC3A inh: human APOBEC3A DNA deaminase inhibition | inhibition, % at 20 µM | 330,000 tested, 0.41% active | recombinant A3A, FAM/TAMRA ssDNA deamination fluorescence | P31941;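 active = at least 40% inhibition at 20 µM here, with at most 30% in a related deaminase screen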
Target sequence (P31941 whole entry, looked up): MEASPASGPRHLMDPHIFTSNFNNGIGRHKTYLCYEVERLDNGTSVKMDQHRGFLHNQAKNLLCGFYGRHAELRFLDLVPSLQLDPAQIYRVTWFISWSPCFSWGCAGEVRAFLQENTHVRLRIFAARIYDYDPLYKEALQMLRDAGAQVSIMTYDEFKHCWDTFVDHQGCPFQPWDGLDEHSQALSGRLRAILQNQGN
Cardio protect: myocardial damage modulation in H9c2 cells | H9c2 cardiomyocytes, H2O2 injury protection, ATPLite, 2 h | protection from H2O2 cell death, % at 20 µM | 360,000 tested, 0.63% active;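 active = compounds giving at least 50% protection of heart cells from peroxide-induced death in the single-dose screen, raw or plate-pattern-corrected value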
TAG inh: triacylglycerol accumulation inhibition | H9c2 cells, Nile Red lipid (TAG) fluorescence; cells loaded with 200 µM oleic acid | inhibition, % at 12.5 µM | 230,000 tested, 0.66% active;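 active = pattern-corrected inhibition of lipid staining of at least 50% with the nuclear-stain viability signal not falling by more than 50%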
A3G deaminase: blocks human APOBEC3G single-stranded DNA deamination; inhibition, % at 20 µM; 330,000 tested, 0.28% active; Q9HC16; recombinant A3G, ssDNA deamination FAM/TAMRA fluorescence;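 active = inhibition of at least 40% at 20 µM, with no more than 30% in the related APOBEC3A deaminase screen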
Target sequence (Q9HC16 whole entry, looked up): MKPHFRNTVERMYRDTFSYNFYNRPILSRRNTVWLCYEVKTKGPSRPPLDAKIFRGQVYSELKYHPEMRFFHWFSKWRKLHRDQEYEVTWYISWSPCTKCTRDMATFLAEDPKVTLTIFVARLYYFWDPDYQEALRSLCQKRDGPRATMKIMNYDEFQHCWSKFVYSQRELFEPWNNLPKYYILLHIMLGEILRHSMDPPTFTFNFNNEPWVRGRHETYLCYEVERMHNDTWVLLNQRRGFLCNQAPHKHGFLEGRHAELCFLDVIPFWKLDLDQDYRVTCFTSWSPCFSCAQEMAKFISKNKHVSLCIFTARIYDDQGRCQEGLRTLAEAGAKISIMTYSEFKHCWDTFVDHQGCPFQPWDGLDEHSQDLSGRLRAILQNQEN
Large screens that a line does not name were inactive. This is a sample that favours compounds with a hit; in the whole collection about 2.9% have one here.

O=[N+]([O-])c1ccccc1-c1ccc(C(=S)N2CCN(c3ccccc3)CC2)o1	none
N#Cc1c(-c2cccs2)cc(-c2cccnc2)nc1N	Cardio protect 73
CC(=O)Oc1ccc(C(=O)OCC(=O)c2c(N)n(C)c(=O)n(C)c2=O)cc1OC(C)=O	Cardio protect 65.4
Cc1ccc(OCc2nnc(NC(=O)c3ccco3)s2)cc1	none (no result: TAG inh)
CCN(CC)c1ccc(S(=O)(=O)N2CCOCC2)cc1NC(=O)COC(=O)/C=C/c1ccc(C)o1	none
CCN(CC)CCNC(=O)c1cc2c(-c3ccc(Cl)cc3)nn(C)c2s1	TAG inh 65.1
Nc1nc(CCl)nc(Nc2cccc3ccccc23)n1	TAG inh 81.0
COc1ccccc1N1CCN(C(=S)Nc2ccccc2)CC1	none
Cc1ccc(S(=O)(=O)N2CCOCC2)cc1C(=O)NCc1ccccc1CN1CCCC1	none
CCC(=O)Nc1ccc2nc(SCC(=O)N3CCOCC3)sc2c1	none
O=C(Oc1ccc2c(-c3ccccc3)cc(=O)oc2c1)C1CCCCC1	Cardio protect 87.6
CCCCn1c(=NC(=O)c2cccnc2)c(C#N)cc2c(=O)n3cccc(C)c3nc21	Cardio protect 54
Cc1ccc(C)n1-c1cc(S(=O)(=O)N2CCOCC2)ccc1N1CCCC1	NadD block 35 (no result: TAG inh)
O=C(COc1ccc(Cl)cc1)OCC(=O)N1CCCCCC1	none (no result: TAG inh)
C=CCn1c(COc2ccccc2)nnc1SCC(=O)N/N=C/c1cc(Cl)ccc1O	Cardio protect 86
O=C(CNC(=O)c1ccccc1O)N/N=C/c1cc(Br)ccc1OC(=O)/C=C/c1ccco1	none (no result: NadD block, Cardio protect, TAG inh)
COCCN(Cc1ccccc1)C(=O)Cc1ccc(OC)c(S(=O)(=O)N2CCOCC2)c1	none
CCOC(=O)C1=C(C)Nc2ccccc2N=C1NC(=O)c1oc2ccccc2c1COC	Cardio protect 86
N=C1/C(=C\c2ccc(-c3ccc(C(=O)O)cc3)o2)C(=O)N=C2SC=C(c3ccccc3)N12	NadD block 67 (no result: APOBEC3A inh, A3G deaminase)
Cc1cc(C)c2ccc(N)nc2c1O	Cardio protect 60.3
COc1ccc(C(C(=O)NC2CCCCC2)N(Cc2cccs2)C(=O)Cc2c[nH]c3ccccc23)cc1OC (stereo not drawn)	Cardio protect 52.2 (no result: TAG inh)
CC(C)CC1=C/C(=C/c2ccc(-c3ccccc3)o2)C(=O)O1	NadD block 74.4
O=C(Cc1n[nH]c(=O)c2ccccc12)OCC(=O)c1ccccc1	Cardio protect 61.2
Cc1ccc(N2C(=O)CS/C2=C(\C(Cl)=C(Cl)Cl)[N+](=O)[O-])cc1	Cardio protect 69 (no result: TAG inh)
O=C(OCc1cc(=O)n2ccsc2n1)c1ccc(O)cc1O	Cardio protect 63.5
O=C(CCCN1C(=O)c2cccc3cccc(c23)C1=O)N1CCN(c2ccccc2)CC1	none (no result: TAG inh)
CCOc1ccc(NC(=O)COC(=O)CNC(=O)c2ccc(-c3ccccc3)cc2)cc1	none
COc1cccc(/C=C2\CCC(C3CCCC3)C2=O)c1 (stereo not drawn)	none (no result: TAG inh)
COc1cc(NC(=O)c2cc3c(C)nc4ccccc4c3o2)cc(OC)c1OC	Cardio protect 66
CCOCCn1ccc2c(OCC(=O)Nc3ccc(OC)cc3OC)cccc2c1=O	none
O=S(=O)(/N=C(/Sc1ccccc1)c1ccccc1)c1ccccc1	Cardio protect 51.9
O=[N+]([O-])c1ccc(Cl)c(S(=O)(=O)NC2=NCCC2)c1	none
N#Cc1c(-c2ccc(F)cc2)cc(-c2cccnc2)nc1N	none (no result: TAG inh)
COc1ccc(-c2csc(N(CCCN(C)C)C(=O)c3ccccc3C)n2)cc1	none
Cc1cccc(OCC(=O)NC(=S)NNC(=O)c2ccncc2)c1	PfG6PD inh 77.0
COc1ccc(/C=C/C(=O)NNC(=O)c2ccncc2)c(OC)c1	none
N#CC1=C(N)Oc2c(ccc3cccnc23)C1c1ccccc1 (stereo not drawn)	Cardio protect 58
O=C(COc1ncnc2sccc12)Nc1cccc(S(=O)(=O)N2CCOCC2)c1	none
O=C(Nc1ccc(N2CCOCC2)c(Cl)c1)c1cccnc1Cl	none
CCc1ccc2nc3nc(C)cc(C)c3c(N)c2c1	none (no result: TAG inh)
COc1ccc2nc(-c3ccccn3)[nH]c2c1	TAG inh 70
COc1ccc(Cc2nnc(SCC(=O)Nc3ccc(C)cc3)n(N)c2=O)cc1	TAG inh 58.9
CCOC(=O)C1=C(Cc2ccc(OC)cc2)C(=O)c2ccccc2C1=O	PfG6PD inh 95 (no result: APOBEC3A inh, TAG inh, A3G deaminase)
Cc1nn(-c2ccc(F)cc2)c2nc(N)c(C#N)c(-c3ccc(O)c(O)c3)c12	Cardio protect 76.6 (no result: TAG inh)
Cc1nc2ccccc2c2oc(C(=O)Nc3ccc4c(c3)OCCO4)cc12	Cardio protect 100
O=C(Nc1ccc(-c2noc(-c3cccs3)n2)cc1)c1cccnc1	Cardio protect 64
Cc1ccc(C)c(S(=O)(=O)N2CCN(C(=O)CCc3nc4ccccc4c(=O)[nH]3)CC2)c1	Cardio protect 57.4
O=C(O)c1nn(CCOc2ccc(Br)cc2)c(=O)c2ccccc12	Cardio protect 55.4 (no result: TAG inh)
CC(C)CC(=O)Nc1ccc(C(=O)COC(=O)Cc2n[nH]c(=O)c3ccccc23)cc1	Cardio protect 71.9
O=C(COc1ccc(-c2ccccc2)cc1)NNC(=O)Nc1ccccc1	none
Nc1c(C(=O)N/N=C/c2cccnc2)oc2nc(-c3ccccc3)cc(-c3ccco3)c12	Cardio protect 67.5
O=C(NNC(=S)NC(=O)c1cccc([N+](=O)[O-])c1)c1ccc(Br)cc1	Cardio protect 56 (no result: TAG inh)
O=C(CN1CC(=O)Oc2ccccc21)OCC(=O)c1ccccc1	none (no result: TAG inh)
COc1ccccc1NC(=O)c1ccc(NC(=O)Cc2n[nH]c(=O)c3ccccc23)cc1	Cardio protect 70.5
O=C(N/N=C/c1cccnc1)c1cc2ccccc2o1	none (no result: TAG inh)
O=C(Nc1ccccc1C(=O)NCc1ccco1)c1ccco1	none (no result: TAG inh)
O=C(CCl)Nc1ccc(-c2ccccc2)cc1	TAG inh 56
CSc1ccc(CCCCCCOC(=O)C(C)(C)C)cc1	none
Cc1ccc(C2=NOC(=O)/C2=C\C=C\c2ccccc2)cc1	NadD block 26 (no result: APOBEC3A inh, A3G deaminase)
Cc1ccccc1NC(=O)CCC(=O)N/N=C/c1cc([N+](=O)[O-])ccc1O	none (no result: TAG inh)
O=C(CN1Cc2ccccc2C1=O)Nc1ccc2c(c1)OCCO2	none (no result: TAG inh)
Cn1cc(C(=O)c2ccc(Cl)cc2Cl)cc1C(=O)N/N=C(\N)COc1ccc(F)cc1	none
COc1cc(NC(=O)c2cc3nc(-c4ccccc4)cc(-c4ccccc4)n3n2)cc(OC)c1OC	Cardio protect 80 (no result: TAG inh)
CCCc1cc2c(cc1NC(=O)c1ccc(Br)cc1)OCO2	Cardio protect 56.4 (no result: TAG inh)
CCCn1nc(C(=O)OCC(=O)Nc2ccc(C(N)=O)cc2)c2ccccc2c1=O	none
NC(=O)c1cc2ccccc2o/c1=N\NC(=O)c1ccc(F)cc1	Cardio protect 64 (no result: TAG inh)
O=C(Nc1nc(-c2cccnc2)cs1)c1ccccc1Cl	none
COc1cc(OC)cc(-c2cc3nc(C)c(CCC(=O)Nc4nc(C)cs4)c(C)n3n2)c1	Cardio protect 63.7

Bioassay records from PubChem BioAssay.
